# Values without a mark were called inactive. The rule behind the calls is not given here.
# Experiment: PubChem AID 1788
# Conditions: MDS Pharma lead profiling panel, radioligand binding; GABAA central (rat), Flunitrazepam site; at 10 µM; active compounds read high
smiles,measurement,value
CCOC(=O)N1CCC(NCCNC(=O)c2ccccc2C)CC1,inhibition,-12%

# Source: PubChem BioAssay AID1788 (Vanderbilt High Throughput Screening Facility, 2009)
